The results in this text go back to the supplement of paper PMC6555819.

In the first assay the test system is PXR:RXRa (NR concentration 270 nM, RXRa partner concentration 90 nM). The assay is described as follows: PBM binding z-score (relative to random genomic background probes); higher = stronger binding; sequences stand for … in GC…GCGATTGACAGCGTAGAATGAAGG
Put shortly: (§1)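 Each nuclear receptor dimer, without ligand, was incubated for 1 h on custom Agilent 4×180K protein-binding microarrays. Binding was detected with antibodies against each partner (one per run), and scanned fluorescence was regression-normalized. The binding z-scores are referenced to random human genomic background probes.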
On to ACTAGCAGGCCAAGTCTGGGTCACTCAAACAAAG, for which the PBM binding z-score worked out at 0.664.
Still for that read-out and setting: to ATCTCTAGGTAAGACTAAGTTCAGTGAAGAACGC belongs 1.83; to CAAACTAGGTCAGCGGAAGGTCAAAGTCCGCATG, 5.42; to GATACAGGGTCAAGGCCGGAGTACGCGTATTGAT, 3.56.
The same measure, in the same setting: to GCGTACGGGTCAAAGGTTATAGCATGAATAGAAT belongs 6.11.
The sequence CGATCGAGGGCATGAGTTGATAGCAAATGCCGAT returned a PBM binding z-score of 0.228.
On the same count and under the same terms, to GTACCTAGGTGAATAGGTCGTTGATGAGTAGGCG belongs 0.327; to TCTATTAGTTTATTAGGGCAACCGAAACAGCGGA, 1.07; to GCTCGGCGGACAAGGTCAGAGCTTTGTCCGTAGA, 1.55.
On to ACTAGCAGGCCAAGGGTCTCTCAAGATTAGTCCG, for which the PBM binding z-score was -0.568.
Still for that read-out and setting: as for GCTGCTAGGTCAGGTTGGTCAGATAACGGGTACG, the figure is 0.425.
On the same count and under the same terms, as for GCTAGCAGGCCATTTGAGTCACTCAATGACGGGC, the figure is -0.369; as for CGAACGAGGGCATGCGTTGATAGCAAATGCCGAT, 0.344.
Still for that read-out and setting: to AATAGCAGGCCAAGTTTGGGTCACTCAAACAAAG belongs 1.05; to TCTAGTTCGTCAAAGGTCACACACTCGAAATGCG, 6.15.
In turn, ACTTACGGGTCAACGAGGTTATAGTACGCGTATA came in with a PBM binding z-score of 5.39.
In the case of AGAATGAGGGCAATGAGTTGATAGCACGGGTGGC, the PBM binding z-score was determined as 1.89.
Regarding ACTAGCAGGCCAAGTTTGGGTCACTGAAACAAAG, the PBM binding z-score was determined as 0.641.

The next assay concerns PXR homodimer (NR concentration 270 nM). Described as above. A digest of the protocol: as §1
For the sequence ATCGAAATGTCGAGGTGAGTATAGAGAAAGGGAA, the PBM binding z-score was -0.513.
The same measure, in the same setting: as for ACTAGCAGGCCCAGTTTGGGTCACTCAAACAAAG, the figure is -0.753; as for CCTAGTTGGTCGGGAGGTCACACACCGGATATGA, 2.4; as for ATCTCTAGGTAAAGACAGTTCAGTGAATGCAAAT, 1.
CCGATTGGGGCAAGGTTACCATAACGCACAGCCA yielded a PBM binding z-score of -0.458.
With GCTGTTAGGTCAACTGATGGTCAGCTAAAGCTCG, the PBM binding z-score was -0.291.
The sequence AGAATGAGGTTATACGTAGTTCAGGGAAGAAAGT returned a PBM binding z-score of 0.774.
Still for that read-out and setting: to CCTTGTTGGTCAAGGTCACACACGCTATAGGTAC belongs 1.5; to CGTCCAAGGTCAGAGAGGTCAGTTAATGCCGAGT, 12.6; to TCGAGTAGGTCAGGGGCATTCAGAATGGCGTCGA, -0.323.
Turning to GCAGACAGGTGAAACGCAGGAAACTCAGGGTGGC, the PBM binding z-score was -0.338.
Still for that read-out and setting: to ACTCGGAGAACAAAGGTCAGAGCTACGCCAGTGA belongs 0.0377.
Same read-out and setting: to ATCTCTAGGTAAAGATAGATCAGTGAATGCAAAT belongs 0.0363; to CGTCCAAGGGCAAAGGTCAGTGAAGAGATGACGG, 0.541; to TCTCGGAGGACACGAACGGTCAGAGCTCGACATC, -0.654.
Still for that read-out and setting: to GCGACTGGGGTATCAGCAGGTTACCATAACTTAA belongs -0.238.
In turn, ATCTCTAGGTAAAAAGTTCAGTGAAAGAGAGGAC returned a PBM binding z-score of 1.46.
Still for that read-out and setting: to CTCGAAAGGTCGGTTAAGGTGAGTATACGGATAA belongs 0.341; to GCTGCTAGGTCAGGTTGGTCACCTAACGGGTACG, -0.213.
As to GGAACGAGGGCAAAGTTGATAGCATCTGTCGACG, the PBM binding z-score is -0.0271.
Take CCTTACGGGTGACTGACAGGTTATAGCATTTGGA: the PBM binding z-score is -0.0252.
With AATCCAGGGTCATCGTAGGCCAGAGTACGCACAG, the PBM binding z-score worked out at 0.854.
Still for that read-out and setting: to ACTAGCAGGCCAAGTCTGGGTCACTCAAACAAAG belongs -0.106.
ATCTCTAGGTAAGACTAAGTTCAGTGAAGAACGC showed a PBM binding z-score of 1.82.
The same measure, in the same setting: to CAAACTAGGTCAGCGGAAGGTCAAAGTCCGCATG belongs 1.11; to GATACAGGGTCAAGGCCGGAGTACGCGTATTGAT, 0.0329; to GCGTACGGGTCAAAGGTTATAGCATGAATAGAAT, 0.08.
CGATCGAGGGCATGAGTTGATAGCAAATGCCGAT: the PBM binding z-score was -0.306.
The same measure, in the same setting: as for GTACCTAGGTGAATAGGTCGTTGATGAGTAGGCG, the figure is -0.195.
Same read-out and setting: to TCTATTAGTTTATTAGGGCAACCGAAACAGCGGA belongs 1.21; to GCTCGGCGGACAAGGTCAGAGCTTTGTCCGTAGA, -0.547.
The sequence ACTAGCAGGCCAAGGGTCTCTCAAGATTAGTCCG showed a PBM binding z-score of -0.576.
As to GCTGCTAGGTCAGGTTGGTCAGATAACGGGTACG, the PBM binding z-score is -0.0616.
Still for that read-out and setting: as for GCTAGCAGGCCATTTGAGTCACTCAATGACGGGC, the figure is -0.961.
The same measure, in the same setting: to CGAACGAGGGCATGCGTTGATAGCAAATGCCGAT belongs -0.453; to AATAGCAGGCCAAGTTTGGGTCACTCAAACAAAG, -0.42.
In turn, TCTAGTTCGTCAAAGGTCACACACTCGAAATGCG yielded a PBM binding z-score of 2.25.
Take ACTTACGGGTCAACGAGGTTATAGTACGCGTATA: the PBM binding z-score was determined as 4.31.
Same read-out and setting: as for AGAATGAGGGCAATGAGTTGATAGCACGGGTGGC, the figure is 5.25.
Regarding ACTAGCAGGCCAAGTTTGGGTCACTGAAACAAAG, the PBM binding z-score was -0.0145.
